From PubChem BioAssay (Tox21)
Inconclusive results are not listed. A number with no mark means an inactive call. The call rests on the fitted dose curve; in most records, active means well fitted curve in the direction sought with a large enough effect in the repeat runs; inconclusive means weak or mixed curves; inactive means no such curve, though single readings can be large; an effect the other way counts as inactive or inconclusive.

Assay: qHTS assay to identify small molecule antagonists of the TGF-beta/Smad signaling pathway - cell viability counter screen (AID 1346824); further: nearly all actives have a fitted effect of over 50% in size
Details: SBE-bla HEK293T viability, CellTiter-Glo luminescence; series mostly up to 76.8 µM; viability change, negative = cytotoxic: at the top concentration
In short: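 Cytotoxicity counter-screen run in the same wells as the beta-lactamase Smad reporter read: CellTiter-Glo luminescence after 30 min at room temperature. HEK 293T SBE-bla cells had 5 hr compound exposure at 37 C with TGF-beta1 (0.25 ng/mL stock).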
On the % scale 0 is the no-effect control and ±100 the full control effect.

Point of comparison: `O=C(OCCCCCOC(=O)c1ccccc1)c1ccccc1`, “viability change, negative = cytotoxic” value -1.4%. Against it:
- Nc1nc(Cl)nc2c1ncn2[C@H]1C[C@H](O)[C@@H](CO)O1 — higher, 15.9%
- Cc1cc(SC2=C(O)C[C@@](CCc3ccc(N)cc3)(C(C)C)OC2=O)c(C(C)(C)C)cc1CO — higher, 10.1%
- CCCCOC(=O)CC#N — lower, -15.5%
- CC(C)=CCCC(C)C=O (configuration not stated) — higher, 6.38%
- CCC(C)CCCC(C)(C)O (configuration not stated) — higher, 0.926%
- CC(C)C/C=C(\C=O)c1ccccc1 — lower, -1.43%
- CC/C=C\CCO — higher, -0.109%
- C=CC(C)CCC=C(C)C (configuration not stated) — lower, -9.47%
- O=[N+]([O-])c1cccc(I)c1 — higher, 0.241%
- Nc1ccc(-c2ccc(F)cc2)cc1 — higher, 2.67%
- CCCC(=O)OCCC(C)C — higher, 26.9%
- CC(C)NC(=O)c1ccccc1N — higher, 1.96%
- NC(=O)c1ccccc1C(N)=O — higher, 5.82%
- CCc1ccc2c(c1)C(=O)c1ccccc1C2=O — lower, -6.77%
- COC(=O)Cc1cccc2ccccc12 — higher, 2.18%
- CCCc1ccc(OC)cc1 — lower, -7.18%
- O=Cc1ccc([N+](=O)[O-])cc1 — higher, 2.61%
- O=C1CCCN1CCO — lower, -17.4%
- O=C(Cl)c1ccc(F)c(Cl)c1 — higher, 9.93%
- Nc1cccc2c(=O)[nH][nH]c(=O)c12 — lower, -5.57%
- N#CCCCC(C#N)CCC#N (configuration not stated) — higher, 1.56%
- O=C(O)c1cccc(C(=O)O)c1C(=O)O — lower, -19.9%
- CCCCCO — higher, -0.496%
- CS(C)=O — higher, 4.52%
- CC(CCl)OC(C)CCl (configuration not stated) — lower, -13.8%
- O=c1[nH][nH]c2ccccc12 — higher, 4.82%

Point of comparison: `O=C(O)CCc1nc2ccccc2[nH]1`, “viability change, negative = cytotoxic” value -0.545% [at 35.3 µM]. Against it:
- CC1(COc2ccc(CC3SC(=O)NC3=O)cc2)CCCCC1 (configuration not stated) — lower, -1.82% [at 35.3 µM]
- Cc1c(Nc2ncccc2C(=O)O)cccc1C(F)(F)F — higher, 0.348% [at 35.3 µM]
- CCCCCCCCCCCCCCCCN — higher, 2.2% [at 35.3 µM]
- CC(CC(C#N)(c1ccccc1)C(C)C)N(C)C (configuration not stated) — lower, -9.01% [at 35.3 µM]
- Cc1ccc(NC(=O)c2ccc(CN3CCN(C)CC3)cc2)cc1Nc1nccc(-c2cccnc2)n1 — higher, 3.8% [at 35.3 µM]
- CC(C)C[C@H](NC(=O)[C@H](Cc1ccccc1)NC(=O)c1cnccn1)B(O)O — lower, -1.18% [at 35.3 µM]
- CC(C)(C(=O)O)c1ccc(C(O)CCCN2CCC(C(O)(c3ccccc3)c3ccccc3)CC2)cc1 (configuration not stated) — higher, 2.24% [at 35.3 µM]
- CCC(C(=O)O)c1ccc(N2Cc3ccccc3C2=O)cc1 (configuration not stated) — lower, -20.1% [at 35.3 µM]
- O=C(C1CCCCC1)N1CC(=O)N2CCCc3ccccc3C2C1 (configuration not stated) — lower, -9.59% [at 35.3 µM]
- O=C(OCCN1CCOCC1)c1cccnc1Nc1cccc(C(F)(F)F)c1 — higher, 1.03% [at 35.3 µM]
- C[C@H](N)C(=O)N[C@@H](C)C(=O)NC1[C@H]2CN(c3nc4c(cc3F)c(=O)c(C(=O)O)cn4-c3ccc(F)cc3F)C[C@@H]12 (some centres not stated) — lower, -7.87% [at 35.3 µM]

Assay: qHTS assay to identify small molecule agonists of the TGF-beta/Smad signaling pathway - cell viability counter screen (AID 1346829); further: top concentration of the series differs between compounds; nearly all actives have a fitted effect of over 45% in size
Details: SBE-bla HEK293T viability, CellTiter-Glo luminescence, 5 h; series mostly up to 76.8 µM; activity change, negative = cytotoxicity: at the top concentration
In short: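 After overnight seating at 37 C and 5% CO2, reporter cells got compounds for 5 hr and FRET substrate for 2 hr; cell viability then came from CellTiter-Glo luminescence.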

Point of comparison: `O=[N+]([O-])c1cccc(I)c1`, “activity change, negative = cytotoxicity” value -0.0206%. Against it:
- Nc1nc(Cl)nc2c1ncn2[C@H]1C[C@H](O)[C@@H](CO)O1 — higher, 26.6%
- Cc1cc(SC2=C(O)C[C@@](CCc3ccc(N)cc3)(C(C)C)OC2=O)c(C(C)(C)C)cc1CO — higher, 9.56%
- CCCCOC(=O)CC#N — higher, 9.58%
- CC(C)=CCCC(C)C=O (configuration not stated) — lower, -2.47%
- CCC(C)CCCC(C)(C)O (configuration not stated) — lower, -5.06%
- O=C(OCCCCCOC(=O)c1ccccc1)c1ccccc1 — lower, -4.08%
- Nc1ccc(-c2ccc(F)cc2)cc1 — higher, 0.279%
- CCCC(=O)OCCC(C)C — higher, 21.7%

Point of comparison: `Cc1ccc(NC(=O)c2ccc(CN3CCN(C)CC3)cc2)cc1Nc1nccc(-c2cccnc2)n1`, “activity change, negative = cytotoxicity” value 18% [at 35.3 µM]. Against it:
- CC1(COc2ccc(CC3SC(=O)NC3=O)cc2)CCCCC1 (configuration not stated) — lower, -17.7% [at 35.3 µM]
- Cc1c(Nc2ncccc2C(=O)O)cccc1C(F)(F)F — lower, -14.3% [at 35.3 µM]
- CC(CC(C#N)(c1ccccc1)C(C)C)N(C)C (configuration not stated) — lower, 5.56% [at 35.3 µM]
